# In PubChem BioAssay (NCI):
# About 83,000 compounds went through this panel and 20% of them were active in at least one assay; those are over-represented in the sample as a whole.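 Step 1: grow cells in 96-well plates. Step 2: add test compound at a single concentration. Step 3: incubate 48 h. Step 4: record percent growth.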 Calls of active or inactive are those of the source. How the source made its calls: active means growth percent below 10; inactive means the rest.
# System: RPMI-8226 leukemia
# Test: NCI-60 one-dose screen, 48 h (100 = growth as untreated, 0 = no growth, -100 = all killed)
# Conditions: 10 µM unless noted
row,SMILES,growth
1,Cc1ccc(NC(=O)c2ccc(CN3CCN(C)CC3)c(C(F)(F)F)c2)cc1Oc1ccc(-c2[nH]nc3ncnc(N)c23)cc1,18.1% (inactive)
2,COc1ccc([C@H]2c3[nH]c4ccccc4c3C[C@@H]3C(=O)N(C4CCN(Cc5ccccc5)CC4)CC(=O)N23)c(OC)c1,52.9% (inactive)
3,IP(CCCSc1n(Cc2ccc3ccccc3c2)c(-c2ccccc2)c(-c2ccccc2)[n+]1Cc1ccc2ccccc2c1)(c1ccccc1)(c1ccccc1)c1ccccc1,14.8% (inactive)
4,O=C1NC(=O)c2c1c1c3ccccc3ccc1c1[nH]c3ccccc3c21,1.6% (active)
5,COc1cc(/C=N/n2cnc3oc(-c4ccccc4)cc3c2=N)cc(CN2CCN(C)CC2)c1O,95.8% (inactive)
6,COC1=C(c2ccccc2)C(=O)C(OC)=C(c2ccccc2)C1=O,93.5% (inactive)
7,Cc1ccc(-c2csc(N/N=C/c3nc4ccccc4n3C3CC3)n2)cc1,84.8% (inactive)
8,CC(C)=CCc1c(O)c(CC=C(C)C)c2c(c1O)C(=O)C1=C[C@@H]3C[C@H]4C(C)(C)O[C@@](C/C=C(\C)C(=O)O)(C3=O)[C@@]14O2,-23.1% (active)
9,CN1CCN(c2nc(-c3csc(-c4ccncc4)n3)cc3ccccc23)CC1,47.1% (inactive)
10,CN1C(=O)N(C)C2C1NN=c1s/c(=C\c3ccccn3)c(=O)n12 (stereo not drawn),101% (inactive)
11,CC(C)SC1=NC(=C(C(=N1)NC2=ClC=CC=C2)C#N)C3=CC=CC=C3,88.2% (inactive)
12,CC(=O)NC(C)(C)C(=O)N[C@@H](C)C(=O)NC(C)(C)C(=O)N[C@@H](C)C(=O)NC(C)(C)C(=O)N[C@@H](C)C(=O)N[C@@H](CCC(N)=O)C(=O)NC(C)(C)C(=O)N[C@H](C(=O)NC(C)(C)C(=O)NCC(=O)N[C@@H](CC(C)C)C(=O)NC(C)(C)C(=O)N1CCC[C@H]1C(=O)N[C@H](C(=O)NC(C)(C)C(=O)NC(C)(C)C(=O)N[C@@H](CCC(N)=O)C(=O)N[C@@H](CCC(N)=O)C(=O)N[C@H](CO)CC1CCCCC1)C(C)C)C(C)C,-3.49% [5 µM] (active)
13,Clc1ccc(-c2csc(N/N=C/c3nc4ccccc4n3C3CC3)n2)cc1,100% (inactive)
14,O=C(NCCCNc1cc(-c2cn(-c3ccccc3)nc2-c2cccc(O)c2)ccn1)Nc1cc(C(F)(F)F)cc(C(F)(F)F)c1,43.9% (inactive)
15,COc1ccc(-c2ccc3c4c(cccc24)C(=O)N(N2C(=O)c4cccc5cccc(c45)C2=O)C3=O)cc1,29.4% (inactive)
16,Cc1cc(C(=O)Nc2ccc(SC#N)cc2)c(C)o1,83.1% (inactive)
17,Oc1ccc(CSc2nnc(-c3cnccn3)o2)c2cccnc12,7.74% (active)
18,O=C(O)c1ccc(-n2cc(CNc3ccc(Cl)cc3)c(-c3ccc(F)cc3)n2)cc1,80.2% (inactive)
19,Cc1cn(-c2cc(NC(=O)c3cncc(C#Cc4cnc5ccc(OCCCS(C)(=O)=O)nn45)c3)cc(C(F)(F)F)c2)cn1,39.5% (inactive)

row,SMILES,growth
1,N/C(=N\OC(=O)CSc1nc2ccccc2s1)c1ccc2ccccc2c1,110% (inactive)
2,Nc1nc(-c2cccc([N+](=O)[O-])c2)c(N=Nc2cccc(Cl)c2)s1,46.6% (inactive)
3,CC[C@@](C)(NC(=O)C(C)(C)NC(=O)[C@@H](NC(=O)[C@@H]1CCCN1C(=O)C(C)(C)NC(=O)[C@H](CC(C)C)NC(=O)CNC(=O)C(C)(C)NC(=O)[C@@H](NC(=O)C(C)(C)NC(=O)[C@H](CCC(N)=O)NC(=O)[C@H](C)NC(=O)C(C)(C)NC(=O)[C@H](C)NC(=O)C(C)(C)NC(=O)[C@@H]1CCCN1C(=O)C(C)(C)NC(C)=O)C(C)C)C(C)C)C(=O)N[C@@H](CCC(N)=O)C(=O)N[C@@H](CCC(N)=O)C(=O)N[C@H](CO)Cc1ccccc1,-10.5% [4.25 µM] (active)
4,COc1ccc(-c2nn(-c3ccccc3)cc2/C=C/C(=O)c2ccc(NC(=O)CCCCCCC(=O)NO)cc2)cc1,115% (inactive)
5,Nc1ccc(-c2nnc(SCc3ccc(O)c4ncccc34)o2)cc1,-9.68% (active)
6,O=C1Nc2ccc(Cl)cc2/C1=C/c1ccc(OCc2ccc(Br)cc2F)cc1,95.8% (inactive)
7,C=C1C(=O)O[C@@H]2/C=C(/C)C3=CC(=O)[C@@](C)(C[C@H](OC(=O)/C(C)=C\C)[C@@H]12)O3,-11.3% (active)
8,O=C(CCCCCCN1CC(=O)N2[C@@H](c3cccc(Cl)c3)c3[nH]c4ccccc4c3C[C@H]2C1=O)NO,15% (inactive)
9,CS(=O)(=O)c1ccc(-c2nn(-c3ccccc3)cc2/C=N/NC(=O)c2ccncc2)cc1,115% (inactive)
10,CC(C)=CCc1c2c(c(O)c3c1O[C@]14C(=C[C@@H]5C[C@H]1C(C)(C)O[C@@]4(C/C=C(/C)C(=O)O)C5=O)C3=O)CC(O)C(C)(C)O2 (stereo partly drawn),-18.5% (active)
11,C=C(C)C(=O)O[C@H]1C[C@@]2(C)OC(=CC2=O)/C(CO)=C\[C@H]2OC(=O)C(=C)[C@H]12,-25.6% (active)
12,COc1ccc(-c2nnc(SCc3ccc(O)c4ncccc34)o2)cc1,9.32% (active)
13,Nc1ccc(-c2nnc(SCc3ccc(O)c4ncccc34)n2-c2ccccc2)cc1,11.6% (inactive)
14,CC(C)N=C(N/C(N)=N/c1nc2ccccc2s1)NC(C)C,42.7% (inactive)
15,CN1CCN(Cc2ccc(NC(=O)c3cncc(C#Cc4cnc5ccc(NC6CCOCC6)nn45)c3)cc2C(F)(F)F)CC1,-34.1% (active)
16,COc1cc(/C=C/C(=O)c2ccc(NC(=O)CSc3nnc(-c4ccc5nc(-c6ccccc6)[nH]c5c4)o3)cc2)cc(OC)c1OC,30.7% (inactive)
17,CC(=O)c1ccc(NC(=O)COc2ccc(C3SCC(=O)N3c3ccc(Br)cc3)cc2)cc1 (stereo not drawn),89.6% (inactive)
18,COc1ccc(Cn2cc3c(c2-c2ccccc2)CCCc2cnoc2-3)cc1,59.8% (inactive)
19,O=C(CSc1ccc(-c2nc3ccccc3[nH]2)cn1)N1CCN(c2ccccc2F)CC1,50.2% (inactive)
